Active and inactive are the calls of the source.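 How the source made its calls: active means a significant rise in survival of treated spinal muscular atrophy model mice compared with vehicle-treated controls; inactive means no significant rise in survival.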

The experiment is described as follows: Extended Characterization of SMN2 Inhibitors: Survival Studies. As to conditions: SMNdelta7 SMA mice, 50 mg/kg i.p. twice daily. An excerpt: Spinal muscular atrophy (SMA) is caused by insufficient levels of the survival motor neuron protein SMN. The SMN locus on chromosome 5q13 contains two inverted copies of SMN called SMN1 and SMN2 which are 99% identical at the amino acid level. SMN1 is a fully functional protein and SMN2 skips exon 7 90% of the time. Skipping of exon 7 produces non-functional protein product. 10% of the SMN2 protein includes exon 7 and is fully functional. In the SMA disease state, mutations in the SMN1 locus are the cause of the disease state. Because only 10% of SMN2 is of the fully functional form, it is not sufficient to overcome the deficiency produced by the loss of the SMN1 product. A therapy that either increase the amount of SMN2 product made or to increase the inclusion of exon 7 has been proposed for the treatment of SMA. We have previously filed a probe report and have now done further SAR and further characterized the resulting compounds in mice studies. […]
Studies were approved by the National Institute of Neurological […] and Stroke Animal Care Committee and performed in accordance with the National Institutes of Health Guide for the Care and Use of Laboratory Animals. […] For survival studies, litters were maintained and kept with the mother until P21, after which if any SMA pups survived they were weaned and continued to be monitored.
For the molecule `O=C(O)C1CCN(c2ncc(-c3ccc4c(c3)OCCCO4)s2)CC1`, the outcome is “active; yes”.

The values are drawn from PubChem BioAssay AID687010 (National Center for Advancing Translational Sciences (NCATS), 2013).
